We go through seven compounds from PubChem BioAssay.

The nature of assay [1]: yeast TOR pathway RPL19A-GFP modulators, primary screen, cell-based, S. cerevisiae, multiplex flow cytometry (AID 1862; in the data active means percent of DMSO control GFP below about 86%;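 further: lower values mimic rapamycin by blocking the RPL19A rise seen in DMSO cells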). Particulars: S. cerevisiae RPL19A-GFP strain, flow cytometry fluorescence, 3 h; at 10 µM; stronger effect = lower value.
Assay [2] can be described thus: modulators of MEP2-GFP levels in yeast, primary screen, S. cerevisiae, multiplex flow cytometry (AID 1867;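 active means GFP response, as percent of the DMSO control, above the screen-wide mean plus 3 SD, about 139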;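 further: median GFP channel fluorescence of barcode-gated MEP2-GFP cells measured by flow cytometry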). The settings on record: S. cerevisiae MEP2-GFP strain, 3 h, at 10 µM, stronger effect = higher value, 100% means same as DMSO wells.
A short description of assay [3]: modulators of CIT2-GFP expression in yeast, primary screen, S. cerevisiae, GFP fusion, multiplex flow cytometry (AID 1870;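 active means percent response above a set limit, the screen-wide mean plus 3 SD, cut at about 130% in these data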;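 further: barcoded CIT2-GFP strain pooled with four other GFP strains with rapamycin as positive control; median GFP fluorescence per well over plate mean of DMSO wells so 100% = DMSO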). The settings on record: 3 h, at 10 µM, stronger effect = higher value.
A short description of assay [4]: modulators of LAP4-GFP expression in yeast, primary screen, S. cerevisiae, multiplex flow cytometry (AID 1873). Particulars: 3 h, at 10 µM, stronger effect = higher value.
The nature of assay [5]: modulators of AGP1-GFP expression in yeast TOR pathway, primary screen, cell-based, multiplex flow cytometry, S. cerevisiae (AID 1887;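 active means GFP signal above the screen-wide mean plus 3 SD, that is over about 124.5% of the solvent control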;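 further: AGP1-GFP fusion strain of S. cerevisiae within a five-strain barcoded multiplex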). Particulars: 3 h, at 10 µM, stronger effect = higher value.
Assay [6] is described as follows: inhibitors of CD8+ T cell-vesicle binding, pilot screen, LFA-1/ICAM-1 modulator project, MLPCN validation set, flow cytometry (AID 2523;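 active means response below a set limit, under 55% cells CD8-positive and vesicle-bound, and CD8 cells' 90th-percentile brightness under 279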;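 on vesicle binding response: mean PE anti-B7-1 fluorescence of CD8+ cells relative to row control; 100% = QL9-loaded vesicles with DMSO vehicle in the same plate row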). The settings on record: 2C mouse CD8+ T cells, at 7 µM, stronger effect = lower value; double positive events: measured here: CD8+/vesicle+ event percentage.
Assay [7] addresses Integrin beta-1 (Homo sapiens) + Integrin alpha-4 (Homo sapiens) (UniProt P13612+P05556). Put plainly: inhibition of HUTS-21 binding to VLA-4, pilot screen, VLA-4 allosteric modulator project, U937 cells, HUTS-21 mAb, flow cytometry, validation set (AID 2674;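 active means inhibition above 50%, about 3 SD of the validation set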;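 further: antibody binding induced by the VLA-4 ligand LDV present at three times its Kd; 0% = LDV ligand with antibody and no compound and 100% = antibody without LDV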). Particulars: HUTS-21 LIBS mAb binding, at 6.7 µM, stronger effect = higher value, binding induced by LDV ligand.
A short description of assay [8]: superoxide lowering in aged yeast cells, pilot screen, validation compound set (AID 2706;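 active means superoxide response below 65% of plate, a cut near 3 SD across the whole screen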;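 further: yeast exposed to compound for one week at 30 degrees C before staining; 100% = mean of all compound wells on the same plate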). Particulars: S. cerevisiae aging, superoxide DHE fluorescence; at 10 µM; stronger effect = lower value.
In assay [9] the target is Beta-adrenergic receptor kinase 1 (Homo sapiens) (UniProt P25098). The assay is described as follows: GRK2 binders displacing RNA aptamer, biochemical, validation, human GRK2, bead flow cytometry (AID 488806;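 active means aptamer binding inhibition above 30%, about 3 SD of noise from non-fluorescent compounds; inactive means inhibition at or below 30%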). The settings on record: bead-bound GRK2, FAM-aptamer displacement, at 10 µM, stronger effect = higher value.
Sequence of Beta-adrenergic receptor kinase 1 (Homo sapiens) (P25098 whole entry, looked up): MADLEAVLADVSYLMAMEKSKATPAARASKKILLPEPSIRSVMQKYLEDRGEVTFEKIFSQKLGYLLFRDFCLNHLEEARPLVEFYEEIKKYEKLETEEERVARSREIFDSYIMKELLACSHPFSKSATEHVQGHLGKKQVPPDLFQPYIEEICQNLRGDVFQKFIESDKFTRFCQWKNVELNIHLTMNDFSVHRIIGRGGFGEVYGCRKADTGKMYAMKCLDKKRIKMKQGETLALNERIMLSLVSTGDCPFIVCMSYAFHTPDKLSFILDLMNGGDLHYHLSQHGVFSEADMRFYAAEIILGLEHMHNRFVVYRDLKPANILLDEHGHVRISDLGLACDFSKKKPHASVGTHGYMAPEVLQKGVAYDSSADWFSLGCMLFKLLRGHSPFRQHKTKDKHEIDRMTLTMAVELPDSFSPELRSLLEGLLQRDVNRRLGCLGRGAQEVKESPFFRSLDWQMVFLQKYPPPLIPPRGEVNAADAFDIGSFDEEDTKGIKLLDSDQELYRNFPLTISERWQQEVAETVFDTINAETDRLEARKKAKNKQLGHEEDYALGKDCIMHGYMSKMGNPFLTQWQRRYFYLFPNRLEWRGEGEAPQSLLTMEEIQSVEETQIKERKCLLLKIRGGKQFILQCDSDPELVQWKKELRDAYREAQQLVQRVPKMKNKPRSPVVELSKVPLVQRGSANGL
For assay [10], the target named is Beta-2 adrenergic receptor (Homo sapiens) (UniProt P07550). Put plainly: beta2AR agonists driving receptor internalization, pilot screen, cell-based, FAP fluorogen, flow cytometry, validation set (AID 504459;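 active means percent response above 42, roughly 3 SD of non-fluorescent test compounds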;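 further: agonist-driven loss of surface beta2AR via internalization measured by FAP dye flow cytometry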). The settings on record: Am2.2-beta2AR cells, FAP surface receptor flow cytometry; at 10 µM; stronger effect = higher value.
Sequence of Beta-2 adrenergic receptor (Homo sapiens) (P07550 whole entry, looked up): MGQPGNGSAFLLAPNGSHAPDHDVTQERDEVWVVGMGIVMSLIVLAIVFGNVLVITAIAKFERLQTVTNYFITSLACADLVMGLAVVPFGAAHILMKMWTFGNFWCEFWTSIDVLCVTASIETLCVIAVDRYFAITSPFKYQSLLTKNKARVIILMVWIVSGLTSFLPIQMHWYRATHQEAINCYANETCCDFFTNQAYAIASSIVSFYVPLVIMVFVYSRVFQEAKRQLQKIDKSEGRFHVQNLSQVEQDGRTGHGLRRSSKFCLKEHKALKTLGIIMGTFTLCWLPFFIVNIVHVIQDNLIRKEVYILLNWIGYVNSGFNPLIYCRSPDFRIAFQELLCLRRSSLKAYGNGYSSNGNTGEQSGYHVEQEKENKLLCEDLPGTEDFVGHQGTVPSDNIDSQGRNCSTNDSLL
In assay [11] the target is AP-2 complex subunit beta (Homo sapiens) (UniProt P63010). The assay is described as follows: inhibitors of arrestin peptide binding to AP2, pilot screen, biochemical, validation set, GST-AP2 beads, flow cytometry (AID 504541;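 active means inhibition above 54%, about 3 SD of non-fluorescent compounds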;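 further: AP2 carries R879A mutation and is captured from E. coli lysate; bead-bound FITC arrestin peptide fluorescence measuring arrestin peptide binding to AP2; 0% = DMSO wells and 100% = excess unlabeled arrestin peptide control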). Particulars: FITC arrestin peptide, at 10 µM, stronger effect = higher value, AP2 beta2 appendage fragment, R879A mutant.
Sequence of AP-2 complex subunit beta (Homo sapiens) (P63010 whole entry, looked up, the tested form may be a part, one chain of several): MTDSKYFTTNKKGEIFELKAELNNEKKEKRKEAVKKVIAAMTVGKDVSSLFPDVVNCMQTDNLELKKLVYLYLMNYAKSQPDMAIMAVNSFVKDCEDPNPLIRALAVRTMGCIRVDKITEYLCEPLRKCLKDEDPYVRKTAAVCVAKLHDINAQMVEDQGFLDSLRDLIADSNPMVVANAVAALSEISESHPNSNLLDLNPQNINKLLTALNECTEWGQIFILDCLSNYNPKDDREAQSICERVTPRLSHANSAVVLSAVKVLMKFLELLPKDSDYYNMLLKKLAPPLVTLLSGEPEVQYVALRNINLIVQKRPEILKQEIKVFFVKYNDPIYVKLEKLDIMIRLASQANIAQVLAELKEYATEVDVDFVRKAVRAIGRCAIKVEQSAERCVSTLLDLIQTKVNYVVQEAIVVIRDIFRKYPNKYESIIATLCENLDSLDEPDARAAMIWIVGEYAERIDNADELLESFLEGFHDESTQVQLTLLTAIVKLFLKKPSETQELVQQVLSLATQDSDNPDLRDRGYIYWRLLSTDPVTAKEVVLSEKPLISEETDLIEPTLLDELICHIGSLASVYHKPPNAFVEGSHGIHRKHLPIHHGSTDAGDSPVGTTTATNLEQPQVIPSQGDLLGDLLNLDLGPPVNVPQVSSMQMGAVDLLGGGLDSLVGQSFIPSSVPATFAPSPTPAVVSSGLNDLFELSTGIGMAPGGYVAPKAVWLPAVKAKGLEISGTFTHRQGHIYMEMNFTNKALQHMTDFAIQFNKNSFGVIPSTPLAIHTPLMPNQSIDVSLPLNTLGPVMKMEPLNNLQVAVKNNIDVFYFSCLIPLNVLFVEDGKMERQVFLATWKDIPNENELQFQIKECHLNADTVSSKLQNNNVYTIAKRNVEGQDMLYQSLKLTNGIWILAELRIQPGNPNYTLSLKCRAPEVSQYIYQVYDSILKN
Assay [12] can be described thus: yeast V-ATPase proton transport modulators, S. cerevisiae, pHLuorin, HTS validation (AID 504600; in the data active means response above about 15%;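 further: plate controls were DMSO for no effect and reference compound for full effect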). The settings on record: S. cerevisiae pHLuorin cytosolic pH, at 10 µM, stronger effect = higher value.
Assay [13] relates to anti-desmoglein-3 scFv antibody binding to human DSG3. Put plainly: inhibitors of anti-DSG3 scFv binding to DSG3, pilot screen, biochemical, validation compound set, bead-based, flow cytometry (AID 588368;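 active means binding below the plate cutoff, the plate median minus 3 SD, with a reading above zero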;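 further: signal is the median channel fluorescence of bead-bound GFP antibody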). Particulars: Protein G beads, DSG3-Fc, scFv-GFP binding, at 10 µM, stronger effect = lower value.
Assay [14] in a line: inhibitors of fungal efflux pumps CDR1, CDR2, MDR1, pilot screen, validation compound set, multiplex, phenotypic (AID 588506;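 active means efflux inhibition above 0.42, the validation set average plus 4 SD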;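 further: Nile Red retained in cells so higher fluorescence means more efflux inhibition; 0 = negative control wells and 1 = enniatin B 25 µM full block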). The settings on record: S. cerevisiae pump-expressing triplex, Nile Red efflux flow cytometry; at 10 µM; stronger effect = higher value; the pumps come from Candida albicans.
Assay [15] has as its target ATP-binding cassette sub-family B member 6 (Homo sapiens) (UniProt Q9NP58). The assay is described as follows: ABCB6 transporter inhibitors, pilot screen, K562-ABCB6 cells, flow cytometry, validation set (AID 588550;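 active means inhibition above the screen-wide mean plus 3 SD, about 51%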;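 further: 0% = DMSO wells and 100% = benzethonium chloride 70 µM positive control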). The settings on record: K562-ABCB6 porphyrin accumulation, 1 h, at 10 µM, stronger effect = higher value.
A short description of assay [16]: promoters of myeloid differentiation in arrested cells, primary screen, cell-based, GFP/MAC1 double positive, flow cytometry, validation set (AID 588685;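 active means differentiation response of at least 50%, scaled between solvent and reference control, from cells with both markers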;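 further: compound exposure lasts four days before antibody staining and flow analysis; 0% = DMSO wells and 100% = 5 µM fulvestrant positive control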). Particulars: ER-HoxA9 marrow cells, stronger effect = higher value, normalized: vehicle 0, fulvestrant 100.

Results filed as inconclusive are left out. Activity calls are given as the source filed them.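 How the source made its calls, unless noted: active means GFP signal, as percent of the solvent control, above the screen mean plus 3 SD, about 149; inconclusive means no reading because the compound's own fluorescence upset strain identification; inactive means the rest.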

Sequence of ATP-binding cassette sub-family B member 6 (Homo sapiens) (Q9NP58 whole entry, looked up): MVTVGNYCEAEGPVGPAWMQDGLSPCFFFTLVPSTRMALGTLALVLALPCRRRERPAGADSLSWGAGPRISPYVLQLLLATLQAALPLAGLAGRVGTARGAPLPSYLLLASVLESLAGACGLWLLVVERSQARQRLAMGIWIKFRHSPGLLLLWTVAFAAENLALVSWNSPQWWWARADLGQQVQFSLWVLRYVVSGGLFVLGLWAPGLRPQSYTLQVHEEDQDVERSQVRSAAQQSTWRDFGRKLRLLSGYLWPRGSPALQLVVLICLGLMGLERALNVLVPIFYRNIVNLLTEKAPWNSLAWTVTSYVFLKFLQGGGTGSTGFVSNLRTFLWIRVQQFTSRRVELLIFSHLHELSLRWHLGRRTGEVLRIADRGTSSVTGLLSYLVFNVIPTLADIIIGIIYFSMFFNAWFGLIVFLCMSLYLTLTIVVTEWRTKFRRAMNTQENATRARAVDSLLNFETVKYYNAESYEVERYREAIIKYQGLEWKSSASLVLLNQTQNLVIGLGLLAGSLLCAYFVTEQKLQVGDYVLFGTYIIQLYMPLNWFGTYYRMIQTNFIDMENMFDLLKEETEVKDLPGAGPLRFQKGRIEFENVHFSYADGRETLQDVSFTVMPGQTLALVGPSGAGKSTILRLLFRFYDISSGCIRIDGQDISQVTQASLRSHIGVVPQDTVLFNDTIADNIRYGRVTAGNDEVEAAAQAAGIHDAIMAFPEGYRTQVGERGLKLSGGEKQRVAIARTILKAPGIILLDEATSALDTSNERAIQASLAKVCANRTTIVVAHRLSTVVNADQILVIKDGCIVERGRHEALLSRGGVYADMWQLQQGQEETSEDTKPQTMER
Sequence of Integrin beta-1 (Homo sapiens) + Integrin alpha-4 (Homo sapiens) (P05556 whole entry, looked up): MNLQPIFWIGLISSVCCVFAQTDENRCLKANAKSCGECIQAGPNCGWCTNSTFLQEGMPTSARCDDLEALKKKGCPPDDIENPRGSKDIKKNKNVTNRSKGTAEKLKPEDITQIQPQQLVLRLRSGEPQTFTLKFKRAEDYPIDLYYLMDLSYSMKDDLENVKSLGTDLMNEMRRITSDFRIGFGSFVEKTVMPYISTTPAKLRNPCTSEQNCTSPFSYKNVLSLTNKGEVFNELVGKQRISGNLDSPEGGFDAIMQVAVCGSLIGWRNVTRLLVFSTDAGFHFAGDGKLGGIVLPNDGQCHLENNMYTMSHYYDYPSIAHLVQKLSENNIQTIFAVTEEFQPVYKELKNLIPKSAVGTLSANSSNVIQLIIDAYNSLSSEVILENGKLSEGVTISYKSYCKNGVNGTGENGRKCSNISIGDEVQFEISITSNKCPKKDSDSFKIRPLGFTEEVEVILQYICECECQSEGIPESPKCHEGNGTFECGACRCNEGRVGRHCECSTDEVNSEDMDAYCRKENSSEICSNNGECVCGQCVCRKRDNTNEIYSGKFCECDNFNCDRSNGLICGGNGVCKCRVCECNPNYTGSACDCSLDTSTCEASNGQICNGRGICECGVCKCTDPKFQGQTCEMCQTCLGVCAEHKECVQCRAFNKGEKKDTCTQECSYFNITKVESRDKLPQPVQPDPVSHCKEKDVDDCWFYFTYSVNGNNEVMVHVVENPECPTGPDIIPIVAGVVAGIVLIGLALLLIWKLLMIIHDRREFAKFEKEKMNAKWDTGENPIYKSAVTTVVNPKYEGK
Sequence of Integrin beta-1 (Homo sapiens) + Integrin alpha-4 (Homo sapiens) (P13612 whole entry, looked up): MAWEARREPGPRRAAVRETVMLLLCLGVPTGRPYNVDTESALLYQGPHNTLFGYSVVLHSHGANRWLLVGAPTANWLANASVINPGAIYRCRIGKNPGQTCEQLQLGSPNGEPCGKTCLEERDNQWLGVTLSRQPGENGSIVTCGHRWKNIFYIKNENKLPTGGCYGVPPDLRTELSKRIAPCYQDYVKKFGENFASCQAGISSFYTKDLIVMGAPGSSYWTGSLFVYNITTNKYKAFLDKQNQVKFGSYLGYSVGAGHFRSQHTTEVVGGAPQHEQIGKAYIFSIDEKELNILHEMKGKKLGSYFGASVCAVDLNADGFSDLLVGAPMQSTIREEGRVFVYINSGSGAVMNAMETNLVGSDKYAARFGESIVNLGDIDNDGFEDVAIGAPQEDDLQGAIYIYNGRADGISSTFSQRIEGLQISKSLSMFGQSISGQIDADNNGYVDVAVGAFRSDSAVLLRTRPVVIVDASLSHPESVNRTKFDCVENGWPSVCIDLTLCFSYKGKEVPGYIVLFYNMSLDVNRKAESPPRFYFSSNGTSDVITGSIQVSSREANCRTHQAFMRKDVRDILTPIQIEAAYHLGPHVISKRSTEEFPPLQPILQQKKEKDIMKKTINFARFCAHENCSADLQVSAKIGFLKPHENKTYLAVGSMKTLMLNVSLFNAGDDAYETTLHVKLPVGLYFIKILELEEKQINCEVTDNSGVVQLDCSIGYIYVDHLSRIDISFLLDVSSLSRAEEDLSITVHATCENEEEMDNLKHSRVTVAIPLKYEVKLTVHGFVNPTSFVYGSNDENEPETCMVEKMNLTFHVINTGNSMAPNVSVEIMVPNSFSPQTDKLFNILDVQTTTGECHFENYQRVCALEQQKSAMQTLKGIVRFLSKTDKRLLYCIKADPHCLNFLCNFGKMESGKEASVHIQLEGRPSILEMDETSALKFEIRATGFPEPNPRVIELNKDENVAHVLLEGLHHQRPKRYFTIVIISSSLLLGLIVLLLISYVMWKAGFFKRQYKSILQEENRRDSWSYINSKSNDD

As for `Cc1ccc(S(=O)(=O)NC(=O)Nc2cc(C)ccc2F)cc1`, in assay [1], the percent of DMSO control GFP is 102% (inactive). For the same compound, the GFP response vs DMSO was 105% (inactive) in [2] and 82.2% (inactive) in [4]. The percent response of DMSO control in [3] is 93.1% (inactive). Besides, the GFP response, % of DMSO in assay [5] is 96.5% (inactive). In assay [6], this compound displayed a double positive events of 62.3%. In addition, the vesicle binding response in assay [6] is 1090% (inactive). In addition, the values for the inhibition in [7], in [11] and in assay [15] were 2.66% (inactive), 56.9% (active) and -2% (inactive), respectively. Besides, in assay [8], the superoxide response (% of plate) was 110% (inactive). For the same compound, the aptamer binding inhibition in [9] was 2% (inactive). Further, the response was -5.23% (inactive) in assay [10] and -3.86% (inactive) in [12]. Moreover, in [13], the binding (% of control) is 92.9% (inactive). Moreover, the efflux inhibition (fraction of control) in assay [14] was 0.64 (active). Further, the differentiation response in assay [16] was 34.5% (inactive).
Turning to `O=C(CC(NC(=O)OCc1ccccc1)C(=O)O)OCc1ccccc1` (centres undefined), in assay [1], the percent of DMSO control GFP is 106% (inactive). Further, the GFP response vs DMSO in assay [2] is 99.3% (inactive); in [4], 98% (inactive). Further, in [3], the percent response of DMSO control is 107% (inactive). Further, the GFP response, % of DMSO in [5] was 99.5% (inactive). Besides, the double positive events in assay [6] was 63.2%. For the same compound, the vesicle binding response in assay [6] was 160% (inactive). In addition, the inhibition in assay [7] is 18.2% (inactive); in [11] it was -5.06% (inactive); in assay [15] it was 22% (inactive). For the same compound, in assay [8], the superoxide response (% of plate) was 94.6% (inactive). Also, the aptamer binding inhibition in [9] was 4% (inactive). Besides, the results for the response in [10] and in assay [12] were -5.78% (inactive) and -3.27% (inactive), respectively. For the same compound, in [13], the binding (% of control) was 97.1% (inactive). For the same compound, the efflux inhibition (fraction of control) in assay [14] was -0.07 (inactive). For the same compound, the differentiation response in assay [16] was -2.69% (inactive).
Take `O=C(/C=C/c1ccc(F)cc1)N1CC[C@@]2(O)CCCC[C@H]2C1`: the percent of DMSO control GFP in [1] was 96.7% (inactive). Also, the GFP response vs DMSO in assay [2] is 112% (inactive); in [4] it was 125% (inactive). The percent response of DMSO control in [3] is 89.1% (inactive). Further, the GFP response, % of DMSO in [5] was 96.5% (inactive). In addition, the double positive events in assay [6] worked out at 61.1%. Besides, the vesicle binding response in [6] is 198% (inactive). Further, the values for the inhibition in [7], in assay [11] and in assay [15] were -4.52% (inactive), -5.97% (inactive) and 7% (inactive), respectively. For the same compound, the superoxide response (% of plate) in assay [8] was 98.4% (inactive). The aptamer binding inhibition in assay [9] was 3% (inactive). Moreover, the results for the response in assay [10] and in assay [12] were 15.3% (inactive) and 10.1% (inactive), respectively. In [13], the binding (% of control) was 98% (inactive). The efflux inhibition (fraction of control) in assay [14] was -0.13 (inactive). Further, the differentiation response in assay [16] is -13.6% (inactive).
Take `CCCCN1C[C@H](O)[C@@H](O)[C@H](O)[C@H]1CO`: in assay [1], the percent of DMSO control GFP was 102% (inactive). Besides, the GFP response vs DMSO in [2] was 99.6% (inactive); in assay [4] it was 103% (inactive). In addition, the percent response of DMSO control in assay [3] is 95.7% (inactive). Also, in assay [5], the GFP response, % of DMSO is 113% (inactive). Further, the double positive events in assay [6] was found to be 64.9%. Besides, the vesicle binding response in [6] is 203% (inactive). Moreover, the values for the inhibition in assay [7], in [11] and in [15] were 13.4% (inactive), -12.1% (inactive) and 0% (inactive), respectively. Besides, the superoxide response (% of plate) in assay [8] was 104% (inactive). In addition, the aptamer binding inhibition in assay [9] was 5% (inactive). For the same compound, the response in assay [10] is -17% (inactive); in assay [12] it was 5.64% (inactive). In addition, the binding (% of control) in [13] is 104% (inactive). For the same compound, in [14], the efflux inhibition (fraction of control) was -0.04 (inactive). Besides, the differentiation response in assay [16] was 0.92% (inactive).
Regarding `CC(=O)OC(CC(=O)O)C[N+](C)(C)C` (centres undefined), the percent of DMSO control GFP in [1] is 100% (inactive). Further, the GFP response vs DMSO in assay [2] is 103% (inactive); in assay [4] it was 92.7% (inactive). For the same compound, the percent response of DMSO control in [3] is 95.4% (inactive). Besides, in assay [5], the GFP response, % of DMSO is 97.6% (inactive). For the same compound, in assay [6], the double positive events was 65%. Besides, the vesicle binding response in assay [6] is 243% (inactive). Also, the inhibition in [7] was -17.1% (inactive); in assay [11], 14.1% (inactive); in assay [15], 10% (inactive). The superoxide response (% of plate) in assay [8] was 103% (inactive). Besides, the aptamer binding inhibition in [9] is 2% (inactive). Also, the response in assay [10] was -0.16% (inactive); in assay [12], -2.66% (inactive). Further, in assay [13], the binding (% of control) is 97.1% (inactive). The efflux inhibition (fraction of control) in assay [14] was 0.02 (inactive). Besides, the differentiation response in assay [16] is -8.55% (inactive).
As to `CCC1CCc2c(sc(NC(=O)c3cccnc3)c2C(N)=O)C1` (centres undefined), the percent of DMSO control GFP in assay [1] is 97.6% (inactive). The GFP response vs DMSO was 102% (inactive) in assay [2] and 108% (inactive) in assay [4]. The percent response of DMSO control in assay [3] was 96.4% (inactive). The GFP response, % of DMSO in assay [5] was 107% (inactive). In assay [6], this compound gave a double positive events of 64.4%. The vesicle binding response in [6] is 252% (inactive). Moreover, the inhibition is -38.6% (inactive) in assay [7], 5.47% (inactive) in [11] and 14% (inactive) in [15]. Moreover, the superoxide response (% of plate) in [8] is 99.6% (inactive). The aptamer binding inhibition in assay [9] is 7% (inactive). The results for the response in assay [10] and in assay [12] were -24.4% (inactive) and -30.9% (inactive), respectively. The binding (% of control) in assay [13] was 98.3% (inactive). Moreover, in assay [14], the efflux inhibition (fraction of control) is -0.09 (inactive). Moreover, in [16], the differentiation response is 38.4% (inactive).
As for `COc1ccc2[nH]c3c(c2c1)CCNC3C1CC=C(C)CC1` (centres undefined), the percent of DMSO control GFP in [1] was 95.9% (inactive). For the same compound, the GFP response vs DMSO in assay [2] was 128% (inactive); in assay [4], 79.8% (inactive). The percent response of DMSO control in assay [3] was 104% (inactive). In addition, the GFP response, % of DMSO in assay [5] is 101% (inactive). For the same compound, in [6], the double positive events came to 69%. Also, the vesicle binding response in assay [6] was 519% (inactive). In addition, the inhibition is 7.43% (inactive) in assay [7], 2.43% (inactive) in [11] and -1% (inactive) in [15]. In addition, the superoxide response (% of plate) in [8] was 111% (inactive). The aptamer binding inhibition in assay [9] is -1% (inactive). Also, the response is 13.6% (inactive) in [10] and -0.18% (inactive) in assay [12]. Also, in [13], the binding (% of control) is 113% (inactive). Further, the efflux inhibition (fraction of control) in assay [14] is 0.12 (inactive). The differentiation response in assay [16] is 0.82% (inactive).
